Measured values as given in PubChem BioAssay AID485317 (Broad Institute, 2010).
The whole screen tested about 290,000 compounds, of which about 11,000 (3.8%) were called active. The sample holds actives, similar compounds and a random draw of the others, so the mix is not that of the screen.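 Rule for the calls: active = mean replicate inhibition above about 79%, with every replicate also reaching it (limit read from the data); inconclusive = only one of the two criteria met; inactive = mean below limit and not every replicate reaching it.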

What follows are molecules tested against FAD-linked sulfhydryl oxidase ALR (Homo sapiens) (UniProt P55789) (assay: ALR-catalysed DTT oxidation blockers – biochemical, H2O2 detection, HRP-luminol luminescence, single point, primary screen (AID 485317)). Settings: purified ALR, hits give high values, concentration not given here.
Chain of FAD-linked sulfhydryl oxidase ALR (Homo sapiens) (P55789 whole entry, looked up): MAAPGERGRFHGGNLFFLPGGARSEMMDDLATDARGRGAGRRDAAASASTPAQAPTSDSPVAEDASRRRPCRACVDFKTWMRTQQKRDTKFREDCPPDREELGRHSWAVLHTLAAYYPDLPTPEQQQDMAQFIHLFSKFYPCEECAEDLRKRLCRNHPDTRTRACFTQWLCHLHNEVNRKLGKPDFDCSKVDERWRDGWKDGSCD
With O=C(CSc1nc2[nH]ncc2c(=O)[nH]1)Nc1ccc(F)cc1 the inhibition was -2.71% (inactive). With Cc1cs/c(=N\N=C\c2ccc(O)cc2)n1Cc1ccco1 the inhibition was 98.6% (active). In the case of CCOc1ccc2oc(C(=O)N(CC)CC(=O)Nc3ccc(NC(C)=O)cc3)c(C)c2c1, the inhibition is reported as -6.04% (inactive). For COc1ccc(/C=N/NC(=O)c2ccc(Cl)cc2)cc1COC(C)=O, the inhibition was 5.91% (inactive). COc1ccc(C2=NN(c3ccccc3)C(c3cccs3)C2)cc1 (stereo not given) was tested, and the inhibition was -4.89% (inactive). For Cc1ccc(CSCC(=O)N(C)CC(=O)Nc2ccc(C)cc2)cc1, the inhibition was -0.0315% (inactive). COc1ccc(F)cc1C(=O)COC(=O)c1n[nH]c(=O)c2ccccc12 was tested, and the inhibition was -1.76% (inactive). In the case of COc1ccc(C(=O)N2CCN(c3ncccn3)CC2)cc1S(=O)(=O)N1CCOCC1, the inhibition is reported as -2.44% (inactive). For C=CCOc1ccc(/C=C/C(=O)OCC(=O)NC(C)c2ccc(F)cc2)cc1 (stereo not given), the inhibition was -7.12% (inactive). Cc1cc(Nc2ccccc2)n(CCC#N)n1 was tested, and the inhibition was 98.6% (active). For NS(=O)(=O)c1ccc(NC2=CC(c3ccc(F)cc3)N(c3ccc(S(N)(=O)=O)cc3)C2=O)cc1 (stereo not given), the inhibition was 97.6% (active). With CC1(C)O[C@H]2CC(=O)OCC23[C@H]2CC[C@@]4(C)[C@H](c5ccoc5)OC(=O)[C@H]5O[C@]54[C@]2(C)C(=O)C[C@@H]13 (stereo not given in full) the inhibition was -10.7% (inactive). With Cc1ccc(CNC(=O)c2ccc3c(c2)S(=O)(=O)c2ccccc2C3=O)cc1 the inhibition was -10.2% (inactive). O=C(Cn1c(=O)sc2ccccc21)Nc1nc2c(s1)CCCC2 was tested, and the inhibition was 42.4% (inactive). For COCCNC(=S)N/N=C/c1c(C)[nH]c2ccccc12, the inhibition was 98% (active). With N#C/C(=C\c1ccc(N2CCOCC2)o1)C(=O)N1CCOCC1 the inhibition was 83.6% (active). NC(=O)c1c(NC(=O)CSc2nnc(-c3ccco3)n2N)sc2c1CCCC2 was tested, and the inhibition was 9.78% (inactive). For Cc1ccc(NC(=O)c2ccc(Cl)nc2)cc1S(=O)(=O)N1CCOCC1, the inhibition was -4.04% (inactive). Cn1c(CCN2CCCC2)nc2cc(NS(=O)(=O)c3ccccc3)ccc21 was tested, and the inhibition was -0.934% (inactive). Cc1ccc(S(=O)(=O)N2[C@@H](c3ccccc3F)C(C(=O)O)=CC[C@H]2c2ccc(Cl)cc2)cc1 was tested, and the inhibition was 2.55% (inactive). In the case of COc1ccc(N/N=C2/CCCCC2=O)cc1, the inhibition is reported as 99.4% (active). With O=C(NCCS(=O)(=O)N1CCN(c2ccc(F)cc2)CC1)c1ccc2c(c1)OCO2 the inhibition was 1.71% (inactive). In the case of COc1ccc(NC(C)=O)cc1NC(=O)CN1CCN(c2ccccn2)CC1, the inhibition is reported as -9.42% (inactive). In the case of Cc1nc2c(c(C)nn2-c2ccccc2)c(C)c1C, the inhibition is reported as -7.19% (inactive). With COc1ccc(N2CCN(C(=O)c3cccs3)CC2)cc1 the inhibition was 93.9% (active). With Nc1nnc(SCC(=O)NCC(=O)Nc2ccc(F)c(F)c2F)s1 the inhibition was 1.09% (inactive). For O=C(COC(=O)C1(c2ccc(F)cc2)CCCC1)N1CCNC1=O, the inhibition was 1.5% (inactive). CCOC(=O)C1Nc2ccc(C(F)(F)F)cc2C2C=CCC12 (stereo not given) was tested, and the inhibition was -11.3% (inactive). In the case of O=C(Nc1sc2c(c1C(=O)O)CCC2)c1ccccc1F, the inhibition is reported as 98.3% (active). For CCC(C)Cn1c(O)cc2nn(-c3nc4ccccc4s3)c(=O)c-2c1C (stereo not given), the inhibition was 98.9% (active). CCCCNC(=O)Cn1nc(C)c(S(=O)(=O)N2CCOCC2)c1C was tested, and the inhibition was 3.23% (inactive). With COCCNc1nnc(SCC(=O)NNC(=O)c2ccco2)s1 the inhibition was -2.35% (inactive). For O=C(NCc1ccco1)/C(=C/c1cccc([N+](=O)[O-])c1)NC(=O)c1ccco1, the inhibition was 69.6% (inactive). COc1ccc(S(=O)(=O)N2CCN(CC(=O)N3CCOCC3)CC2)cc1OC was tested, and the inhibition was -0.297% (inactive). COc1ccc(/C=N/NC(=O)c2cc(-c3cccc(C)c3)nc3ccccc23)cc1O was tested, and the inhibition was 12.4% (inactive). With CCSC1=NCCN1S(=O)(=O)c1ccc(F)cc1 the inhibition was -3.09% (inactive). CCc1ccc(-c2cc(C(=O)NCc3ccco3)c3ccccc3n2)s1 was tested, and the inhibition was 52.8% (inactive). In the case of C[C@H](OC(=O)n1ccnc1)[C@@H]1O[C@@]2(C)CCC[C@@H]1O2, the inhibition is reported as 4.53% (inactive). In the case of Cc1cc(OC(C)C(=O)Nc2ccc(S(=O)(=O)Nc3onc(C)c3C)cc2)cc(C)c1Cl (stereo not given), the inhibition is reported as 97.6% (active). Cc1cc(SCc2c(F)cccc2Cl)nc(=O)[nH]1 was tested, and the inhibition was 35.2% (inactive). With COc1ccc(C(=O)Nc2cc(S(=O)(=O)N3CCCC3)ccc2Cl)cc1 the inhibition was 0.959% (inactive). For COc1ccc(S(=O)(=O)N(C)C[C@H]2Oc3c(NC(=O)Nc4ccc5c(c4)OCO5)cccc3C(=O)N([C@H](C)CO)C[C@@H]2C)cc1, the inhibition was -7.29% (inactive). With O=C(CC(O)(C(F)(F)F)C(F)(F)F)Nc1ccc(Cl)c(Cl)c1 the inhibition was 31.6% (inactive). For O=C1OC(/C=C/c2ccccc2)=NC/1=C/c1ccco1, the inhibition was 9.93% (inactive). In the case of CC(C(=O)N(C)CC(=O)Nc1ccccc1C(F)(F)F)N1C(=O)c2ccccc2C1=O (stereo not given), the inhibition is reported as -4.96% (inactive). In the case of CC1CCN(C2=NC(=O)/C(=C/c3ccc(O)cc3)S2)CC1, the inhibition is reported as 98.6% (active). CN(Cc1ccccc1)C(=O)CCc1ccccc1 was tested, and the inhibition was 26.4% (inactive). For COc1cc(C(=S)NCc2ccccc2)cc(Br)c1O, the inhibition was 88.4% (active). C=CCn1c(SCc2cccc(F)c2)nc2cc(C(=O)N3CCC(C(N)=O)CC3)ccc2c1=O was tested, and the inhibition was 82.8% (active). COc1cccc(NC(=O)Cn2c3ccccc3c3nc4n(c(=O)c32)CCS4)c1 was tested, and the inhibition was 85.8% (active). COc1ccccc1N=Cc1c(O)c2ccccc2oc1=O was tested, and the inhibition was 0.366% (inactive). In the case of CCOc1ccc(NC(=O)CSc2nc3ccccc3c(=O)n2Cc2cccs2)cc1, the inhibition is reported as -4.39% (inactive). With CN(C)S(=O)(=O)c1ccc(C(=O)NCC2(N3CCOCC3)CCCCC2)cc1 the inhibition was -19.4% (inactive). For CC(=O)Nc1ccc(S(=O)(=O)NCCC(=O)N2CCN(c3ccccc3Cl)CC2)cc1, the inhibition was 0.296% (inactive). O=C(CSc1ccc(-c2ccco2)nn1)Nc1cccc(F)c1 was tested, and the inhibition was -14% (inactive). For Cc1ccc(C)c2c1cc(C)c1nnc(SCC(=O)Nc3cccc(C(=O)O)c3)n12, the inhibition was 3.23% (inactive). For COc1cc(C(C)=O)ccc1OC(C)C(=O)Nc1ccc(S(=O)(=O)N2CCCC2)cc1 (stereo not given), the inhibition was -9.52% (inactive). For COc1cccc(NC(=O)COc2cccnc2[N+](=O)[O-])c1, the inhibition was -5.23% (inactive). In the case of CN(CC(=O)Nc1cccc(F)c1)C(=O)C1CC(=O)N(CCc2ccccc2)C1 (stereo not given), the inhibition is reported as -3.35% (inactive). With CCCC[C@@H]1CN=C(N)N1CCc1cc(C(F)(F)F)cc(C(F)(F)F)c1 the inhibition was -42.9% (inactive).
